# “And” between values parts separate entries of the source, which are not always exact repeats. Equal entries are not always repeated. Inconclusive results are not listed. A call without a number means that no potency is given here. The source made the active and inactive calls. Unless noted, calls follow the shape of the dose curve; as a rule, active = well fitted curve in the direction sought with a large enough effect; inconclusive = small, poorly fitted or top-dose-only effect, or another doubt; inactive = no such curve, though single readings can be large; an effect the other way counts as inactive or inconclusive.
# Columns and labels:
# [1] = Cell Viability - SK-N-SH (AID 435; calls by dose curve; also: potency is read from the fitted curve at half-maximal effect); details: SK-N-SH neuroblastoma cell viability qHTS
# Method in brief: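 qHTS cytotoxicity: CellTiter-Glo ATP luminescence after 40 h compound exposure of human neuroblastoma SK-N-SH cells at 37 °C. AC50 derived by Hill-equation fitting, with DMSO as basal and 100 uM tamoxifen as full inhibition.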
# [2] = Cellular Toxicity (caspase-3) HUV-EC-C (AID 656); details: HUV-EC-C cells, caspase-3 activation (apoptosis), vehicle = 0, 100 µM tamoxifen = 100%; series mostly up to 92.2 µM
# Method in brief: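 Luminescent Caspase-Glo 3/7 readout after 16 h, 37 °C compound exposure of HUV-EC-C endothelial cells, 1000 per well, complete medium. AC50 derived by Hill fitting, with DMSO as baseline and 100 uM tamoxifen as full activation.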
# [3] = Cellular Toxicity (caspase-3) H-4-II-E (AID 663); details: H-4-II-E rat hepatoma; Potency: caspase-3 activation; series mostly up to 92.2 µM;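 also: cells exposed to compound for 16 hr before readout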
# Method in brief: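 H-4-II-E rat hepatoma, 1500 cells/well, 5 hr settle at 37 °C; compound 16 hr, 37 °C, complete medium; Caspase-Glo 3/7, 20 min RT; luminescence. DMSO = 0%, 100 uM tamoxifen = 100%; Hill-equation AC50.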
# [4] = MultiTox-Fluor Cytotoxicity Assay - LYMP1-002 - Dead Cells (AID 960); details: LYMP1-002 lymphoblastoid cells, dead-cell protease fluorescence; series mostly up to 46.1 µM; also: nearly all actives have a fitted effect of over 60% in size
# Method in brief: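 Readout: fluorescence at 485/520 from cell-impermeant bis-AAF-R110 cleaved by proteases leaking from damaged cells. LYMP1-002 lymphoblastoid line, 16 hr compound treatment at 37 C, concentration-response in qHTS format; Hill-equation AC50 values.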
# [5] = Cell Viability - LYMP2-004 (AID 966); details: LYMP2-004 lymphoblastoid cell viability, qHTS; series mostly up to 92.2 µM; also: nearly all actives have a fitted effect of over 65% in size
# Method in brief: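 Luminescent ATP read-out (CellTiter-Glo, 30 min RT) after 24 hr compound exposure at 37 C; 2500 lymphoblastoid cells/well, complete medium. Decrease in ATP = cytotoxicity; AC50 from standard Hill model.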
# [6] = Cell Viability - LYMP2-013 (AID 970); details: LYMP2-013 lymphoblastoid cells viability; series mostly up to 92.2 µM; also: nearly all actives have a fitted effect of over 55% in size
# Method in brief: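 CellTiter-Glo luminescence (cellular ATP) read after 30 min at RT. Cells: human lymphoblastoid line, 2500/well, 24 hr compound exposure at 37 C. Tetraoctylammonium bromide positive control; AC50 via standard Hill fit of qHTS titrations.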
# [7] = Cell Viability - LYMP2-025 (AID 976); details: LYMP2-025 lymphoblastoid cell viability; series mostly up to 92.2 µM
# Method in brief: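 CellTiter-Glo luminescence (cellular ATP) after 24 h compound exposure at 37 C; LYMP2-025 human lymphoblastoid cells, 2500/well, complete medium. Tetraoctylammonium bromide positive control. AC50 by Hill equation fit of qHTS concentration-response.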
# [8] = Cell Viability - LYMP2-007 (AID 979); details: LYMP2-007 lymphoblastoid cell viability; series mostly up to 92.2 µM;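 also: cells exposed to compound for 24 h before reading; nearly all actives have a fitted effect of over 60% in size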
# Method in brief: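 qHTS cytotoxicity: 2500 cells/well, 5 hr 37 C settle, compound 24 hr 37 C, CellTiter-Glo 30 min RT, luminescence. Decrease in ATP = toxicity. AC50 by standard Hill equation; tetraoctylammonium bromide positive control.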
# [9] = Cell Viability - LYMP2-014 (AID 983); details: LYMP2-014 lymphoblastoid cells, viability qHTS; series mostly up to 92.2 µM; also: nearly all actives have a fitted effect of over 50% in size
# Method in brief: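 2500 cells/well, 5 hr 37 C; cpd 24 hr 37 C, complete medium; CellTiter-Glo 30 min RT, luminescence; ATP loss = toxicity; AC50 via Hill eqn; tetraoctylammonium bromide positive control.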
# [10] = Cell Viability - LYMP2-018 (AID 985); details: LYMP2-018 lymphoblastoid cells, viability (qHTS); series mostly up to 92.2 µM; also: nearly all actives have a fitted effect of over 50% in size
# Method in brief: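 2500 cells/well; 5 hr 37 C; cmpd 24 hr 37 C, complete medium; CellTiter-Glo 30 min RT; luminescence. Tetraoctylammonium bromide positive control. AC50 via Hill fit.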
# [11] = Cell Viability - LYMP2-022 (AID 987); details: LYMP2-022 lymphoblastoid cell viability; series mostly up to 92.2 µM; also: nearly all actives have a fitted effect of over 55% in size
# Method in brief: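 Luminescent ATP read-out (CellTiter-Glo, 30 min, RT) after 24 hr, 37 C compound exposure of 2500 human lymphoblastoid cells/well in complete medium. Cytotoxicity taken as concentration-dependent ATP loss; AC50 from standard Hill equation.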
# [12] = Cell Viability - LYMP2-024 (AID 988); details: LYMP2-024 lymphoblastoid cell viability; series mostly up to 92.2 µM; also: nearly all actives have a fitted effect of over 60% in size
# Method in brief: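 ATP-based luminescence (CellTiter-Glo, 30 min RT) after 24 h compound exposure at 37 C of 2500 lymphoblastoid cells/well; decrease in ATP taken as cytotoxicity. qHTS concentration-response fitted to standard Hill equation for AC50.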
# [13] = qHTS assay for small molecule agonists of retinoid X receptor alpha signaling (AID 588544); details: HEK293T RXRa-UAS-bla, beta-lactamase reporter, 18 h; 530 nm emission
# [14] = target: Thyroid hormone receptor beta (Homo sapiens) (UniProt P10828); experiment: qHTS assay for small molecule agonists of thyroid hormone receptor beta signaling (AID 588545; calls by dose curve); details: TR-UAS-bla GripTite HEK 293, beta-lactamase ratio, agonist mode, 18 h; series mostly up to 76.7 µM
# Chain of Thyroid hormone receptor beta (Homo sapiens) (P10828 whole entry, looked up): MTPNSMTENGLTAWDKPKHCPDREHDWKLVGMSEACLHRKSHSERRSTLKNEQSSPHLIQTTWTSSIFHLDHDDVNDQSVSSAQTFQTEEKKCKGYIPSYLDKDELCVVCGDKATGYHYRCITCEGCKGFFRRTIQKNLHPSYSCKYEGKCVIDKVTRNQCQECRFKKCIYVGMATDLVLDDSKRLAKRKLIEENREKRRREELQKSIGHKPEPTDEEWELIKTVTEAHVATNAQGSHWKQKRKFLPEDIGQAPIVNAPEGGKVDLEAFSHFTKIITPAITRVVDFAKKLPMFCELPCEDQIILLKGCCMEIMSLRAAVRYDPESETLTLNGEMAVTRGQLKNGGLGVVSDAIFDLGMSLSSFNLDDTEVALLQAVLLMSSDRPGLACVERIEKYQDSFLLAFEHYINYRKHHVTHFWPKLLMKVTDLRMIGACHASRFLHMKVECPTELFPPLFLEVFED
# Method in brief: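 In this cell-based screen, titrated compounds act on HEK 293 cells held in medium with 2% charcoal/dextran FBS, NEAA and pyruvate for 18 hrs at 37 C. Responses are expressed relative to T3 (10 nM) as 100% and basal DMSO as 0%.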
# [15] = qHTS assay for small molecule antagonists of retinoid X receptor alpha signaling (AID 588546); details: HEK293T RXRa-UAS-bla, beta-lactamase ratio, antagonist mode; measured here: W530 green channel, cytotoxicity proxy;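 also: cells stimulated with 9-cis-retinoic acid as agonist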
# Method in brief: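 Beta-lactamase reporter inhibition, read as CCF4 fluorescence ratio (ex 405, em 460/530 nm) after 2 h at RT. HEK293T UAS-bla cells, 2500/well, were stimulated with 9-cis-RA at 500 or 100 nM final alongside test compound for 18 h at 37 C.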
# [16] = target: Thyroid hormone receptor beta (Homo sapiens) (UniProt P10828); experiment: qHTS assay for small molecule antagonists of thyroid hormone receptor beta signaling (AID 588547; active = well fitted inhibition curve with a large enough effect in the signal ratio, with a control signal flat, not every such curve was filed as active; the % refers to the signal ratio;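 also: cells stimulated with 0.4 nM T3 agonist during compound exposure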); details: TR-UAS-bla HEK293, beta-lactamase ratio, antagonist mode, 18 h
# Method in brief: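 TR-UAS-bla GripTite HEK293 cells in 2% charcoal/dextran FBS medium; compounds 0.59 nM to 92 uM with T3 at 0.4nM final, 18 h at 37 C. Beta-lactamase read by CCF4 fluorescence (460/530 nm); Hill fits gave IC50 and efficacy.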
# [17] = target: Tumor necrosis factor (Homo sapiens) (UniProt P01375); experiment: qHTS assay to identify small molecules that stimulate Tumor Necrosis Factor-alpha (TNF-alpha) secretion (AID 651757; active = well fitted curve in the direction sought with a large enough effect in the signal ratio; the % refers to the signal ratio); details: Human cells, HTRF 665/615 ratio; series mostly up to 92.2 µM
# Chain of Tumor necrosis factor (Homo sapiens) (P01375 whole entry, looked up): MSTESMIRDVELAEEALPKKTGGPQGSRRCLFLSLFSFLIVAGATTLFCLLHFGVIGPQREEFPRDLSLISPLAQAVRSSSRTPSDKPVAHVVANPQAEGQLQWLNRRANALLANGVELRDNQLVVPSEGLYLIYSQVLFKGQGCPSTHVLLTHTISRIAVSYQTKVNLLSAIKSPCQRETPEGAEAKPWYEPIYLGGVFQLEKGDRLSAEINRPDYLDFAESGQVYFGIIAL
# Method in brief: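 THP-1 cells, 3000/well; compound 17 hrs, 37 C; add cryptate/XL665 anti-TNF-alpha antibody pair; 3 hr RT; TR-FRET (HTRF) read of secreted TNF-alpha. Quantitative HTS format.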
# [18] = qHTS assay for cell viability of HEK293 cells (AID 743288); details: ATP luminescence (CellTiter-Glo), 18 h, stronger effect = lower value; also: nearly all actives have a fitted effect of over 50% in size
# Method in brief: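 Readout is luciferase-coupled ATP content (CellTiter-Glo luminescence, 30 min room temperature) as a measure of metabolically competent cells. Parental HEK293 cells were plated 5 h or more before compound addition, then treated 18 h at 37 C.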
# [19] = target: Nuclear receptor subfamily 1 group I member 2 (Rattus norvegicus) (UniProt Q9R1A7); experiment: qHTS assay for small molecule activators of the rat pregnane X receptor (rPXR) signaling pathway (AID 651751; call rule not given here); details: rPXR reporter cells, luciferase (One-Glo), 24 h
# Chain of Nuclear receptor subfamily 1 group I member 2 (Rattus norvegicus) (Q9R1A7 whole entry, looked up): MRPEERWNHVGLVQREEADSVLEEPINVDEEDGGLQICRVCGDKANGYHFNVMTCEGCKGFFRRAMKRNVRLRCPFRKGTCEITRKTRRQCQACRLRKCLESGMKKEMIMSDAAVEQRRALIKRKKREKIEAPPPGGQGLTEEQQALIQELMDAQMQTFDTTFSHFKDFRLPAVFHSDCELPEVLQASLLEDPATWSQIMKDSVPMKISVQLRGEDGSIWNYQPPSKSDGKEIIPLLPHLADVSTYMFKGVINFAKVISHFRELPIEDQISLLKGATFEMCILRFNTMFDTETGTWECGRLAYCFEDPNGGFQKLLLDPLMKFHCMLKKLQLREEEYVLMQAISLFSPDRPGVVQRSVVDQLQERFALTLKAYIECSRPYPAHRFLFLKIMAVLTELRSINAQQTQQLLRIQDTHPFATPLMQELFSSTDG
# [20] = Cell Viability - LYMP2-005 (AID 967); details: LYMP2-005 lymphoblastoid cell viability; series mostly up to 92.2 µM
# Method in brief: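 LYMP2-005 human lymphoblastoid cells (2500/well) were treated with compounds for 24 h at 37 C. Intracellular ATP was then measured by CellTiter-Glo luminescence after 30 min at room temperature. AC50 values came from Hill-equation fits of qHTS concentration-response data.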
Structure (SMILES),Potency [1],outcome [2],Potency [3],Potency [4],Potency [5],Potency [6],Potency [7],Potency [8],Potency [9],Potency [10],Potency [11],Potency [12],max response [13],Potency [14],max response [15],activity change % (negative = inhibition) [16],outcome [17],max response [18],max response [19],Potency [20]
Nc1cccc(Cl)c1,> 92 µM (inactive),inactive,inactive,inactive,inactive,inactive,inactive,inactive,inactive,inactive,inactive,inactive,4.67%,inactive,0.683%,2.78% (inactive),inactive,-8.5% (inactive),1.89% (inactive),
O=C(O)C(Cl)Br (stereo not given),> 92 µM (inactive),inactive,,inactive,inactive,inactive,inactive,inactive,inactive,inactive,inactive,inactive,-0.567%,,-6.53%,7.08% (inactive),inactive,6.83% (inactive),-1.1% (inactive),inactive
CC12CC1(C)C(=O)N(c1cc(Cl)cc(Cl)c1)C2=O (stereo not given),> 92 µM (inactive),inactive,inactive,inactive,inactive,inactive,inactive,inactive,inactive,inactive,inactive,inactive,-5.02% and -2.83%,inactive,4.78%,4.26% (inactive) and 9.02% (inactive),inactive,5.03% (inactive) and -17.6% (inactive),12.6% (inactive) and 11% (inactive),inactive
ClCc1ccccc1,> 92 µM (inactive),inactive,inactive,inactive,inactive,inactive,inactive,inactive,inactive,inactive,inactive,inactive,-0.901%,inactive,-2.86%,2.64% (inactive),inactive,-10.4% (inactive),-2.08% (inactive),inactive
O=Cc1ccc2c(c1)OCO2,> 92 µM (inactive),inactive,inactive,inactive,inactive,inactive,inactive,inactive,inactive,inactive,inactive,inactive,19.3%,inactive,-8.14%,5.85% (inactive),inactive,-0.123% (inactive),2.27% (inactive),inactive
CC1CC(=O)O1 (stereo not given),> 92 µM (inactive),,inactive,inactive,inactive,inactive,inactive,inactive,inactive,inactive,inactive,inactive,-12.1%,inactive,-1.73%,,inactive,-7.61% (inactive),0.366% (inactive),inactive

# Reference: PubChem BioAssay (NCATS)
